Reference: PubChem BioAssay (NCI)
The panel holds about 83,000 compounds, 20% with a hit somewhere; the sample as a whole holds those more often.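 Values shown are percent growth following 48 h exposure of cells in 96-well plates to a single concentration of compound; below 10 was considered active.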 Unmarked numbers belong to inactive results. The source made the active and inactive calls.

What was measured:
Experiment in all cases: NCI-60 one-dose screen, 48 h (100 = growth as untreated, 0 = no growth, -100 = all killed)
NCI-H23 lung = conditions: 10 µM unless noted
NCI-H226 lung = conditions: 10 µM unless noted
NCI-H322M lung = conditions: 10 µM unless noted
HOP-62 NSCLC = conditions: 10 µM unless noted
NCI-H460 lung = conditions: 10 µM unless noted
HOP-92 NSCLC = conditions: 10 µM unless noted
NCI-H522 lung = conditions: 10 µM unless noted
A549/ATCC NSCLC = conditions: 10 µM unless noted
786-0 renal = conditions: 10 µM unless noted
COLO 205 colon = conditions: 10 µM unless noted
DU-145 prostate = conditions: 10 µM unless noted
K-562 leukemia = conditions: 10 µM unless noted
MALME-3M melanoma = conditions: 10 µM unless noted
MDA-MB-231 breast = conditions: 10 µM unless noted
RXF 393 renal = conditions: 10 µM unless noted
SF-268 CNS = conditions: 10 µM unless noted
SF-295 CNS = conditions: 10 µM unless noted
SF-539 CNS = conditions: 10 µM unless noted
UACC-257 melanoma = conditions: 10 µM
M14 melanoma = conditions: 10 µM unless noted

Row | SMILES | growth (NCI-H23 lung) | growth (NCI-H226 lung) | growth (NCI-H322M lung) | growth (HOP-62 NSCLC) | growth (NCI-H460 lung) | growth (HOP-92 NSCLC) | growth (NCI-H522 lung) | growth (A549/ATCC NSCLC) | growth (786-0 renal) | growth (COLO 205 colon) | growth (DU-145 prostate) | growth (K-562 leukemia) | growth (MALME-3M melanoma) | growth (MDA-MB-231 breast) | growth (RXF 393 renal) | growth (SF-268 CNS) | growth (SF-295 CNS) | growth (SF-539 CNS) | growth (UACC-257 melanoma) | growth (M14 melanoma)
1 | COc1cc2cc(Oc3ccc(NC(=O)Nc4cccc(C(F)(F)F)c4)cc3)c(C)nc2cc1OCCN(C)C | 91.2% | 104% | 117% | 105% | 99.9% | 74.7% | 102% | 96.7% | 88.7% | 98.5% | 92.5% | 10% (active) | 84.7% | 98.1% | 75.9% | 107% | 81.1% | 92% | 100% | 107%
2 | O=C(NNc1nc2cc(F)c(F)cc2n2cccc12)c1cccnn1 | 25.9% | 4.29% (active) | 26.2% | 20.2% | 8.06% (active) | 75.4% | -8.32% (active) | 14.1% | 19.2% | 9.86% (active) | 24.3% | 13.3% | 17.8% | 32.4% | 40.1% | 14% | 8.56% (active) | 0.368% (active) | 5.44% (active) | 11.2%
3 | O=S(=O)(NC1CC2CCC1C2)c1ccc2c(c1)C(=NO)c1cc(S(=O)(=O)NC3CC4CCC3C4)ccc1-2 (stereo not given) | -84.2% (active) | 75.2% | 58.3% | -70.5% (active) | 23.5% | -4.1% (active) | 32.4% | 75% | 31.3% | 85.5% | 4.92% (active) | 11.9% | -78.9% (active) | -21.9% (active) | -9.66% (active) | 8.95% (active) | 62.9% | -35% (active) | 105% | 24.9%
4 | CC(=O)Nc1ccc(NC(=O)Nc2cccc(-c3nc(-c4ccc(NC(=O)c5cccs5)cc4Cl)no3)c2)cc1C(F)(F)F | -60.2% (active) | -41.2% (active) | -8.96% (active) | -74.8% (active) | -59.4% (active) | -46.8% (active) | -39.6% (active) | -27.1% (active) | -43.4% (active) | -64.4% (active) | -15.4% (active) | 1.01% (active) | -84.3% (active) | -60.6% (active) | -85% (active) | -38.8% (active) | -62.9% (active) | -87.5% (active) | -58.4% (active) | -59.2% (active)
5 | CN1CCN(Cc2ccc(NC(=O)c3cncc(C#Cc4cnc5ccc(O[C@H]6CCOC6)nn45)c3)cc2C(F)(F)F)CC1 | -53.5% (active) | -63.8% (active) | -36.4% (active) | -77.7% (active) | -77.7% (active) | -38.3% (active) | -72.1% (active) | -87.7% (active) | -89.7% (active) | -89.1% (active) | -78.9% (active) | 0.583% (active) | -87.5% (active) | -59.7% (active) | -76.9% (active) | -63.8% (active) | -81.8% (active) | -92% (active) | -52% (active) | -87.2% (active)
6 | C#C[C@]1(O)CC[C@H]2[C@@H]3CC=C4c5sc(-c6ccccn6)nc5CC[C@]4(C)[C@H]3CC[C@@]21C | 81.2% | 94.4% | 90.6% | 77.5% | 75.9% | 110% | 91.6% | 85.7% | 24.5% | 90.9% | 90.2% | 31.9% | 81.9% | 78.6% | -34.4% (active) | 82.4% | -37.3% (active) | 30.9% | 70.5% | 74.8%
7 | Cc1csc(Nc2cccc(Nc3nc(C)cs3)c2)n1 | 58.4% | 85% | 96.2% | 98.8% | 76.5% | 52.2% | 73.3% | 88% | 94.5% | 87.2% | 83.8% | 60.1% | 84.8% | 79.2% | 91% | 85.2% | 66.2% | 83.8% | 89.7% | 86%
8 | CNC(=O)c1cc(Oc2ccc3nc(NC(=O)c4ccc(CN5CCCN(C)CC5)c(C(F)(F)F)c4)sc3c2)ccn1 | 23% | 82.9% | 32.2% | 11.5% | 5.57% (active) | 37.7% | -56.6% (active) | 39.9% | -76.3% (active) | -64.4% (active) | 40.2% | -39.9% (active) | -69.7% (active) | -21.9% (active) | -46.4% (active) | 58% | -34.8% (active) | -82.5% (active) | -88.4% (active) | -88% (active)
9 | IP(CCCSc1n(Cc2ccc3ccccc3c2)c(-c2ccccc2)c(-c2ccccc2)[n+]1Cc1ccc2ccccc2c1)(c1ccccc1)(c1ccccc1)c1ccccc1 | 26.3% | 78.8% | 63.5% | 31.2% | 22.8% | -1.48% (active) | 8.1% (active) | 26.7% | 87.2% | -9.45% (active) | 34.7% | 25.3% | 14.6% | 32.5% | 99.7% | 23.8% | 31.8% | 35.3% | 4.7% (active) | 51.5%
10 | N/C(=N\OC(=O)CSc1nc2ccccc2s1)c1ccc2ccccc2c1 | 95.3% | 99.6% | 101% | 92% | 108% | 95.9% | 91.2% | 102% | 103% | 107% | 103% | 102% | 105% | 89.5% | 119% | 98.2% | 103% | 95.2% | 105% | 98.6%
11 | C#C[C@]1(O)CC[C@H]2[C@@H]3CC=C4c5sc(-c6cccc(F)c6)nc5CC[C@]4(C)[C@H]3CC[C@@]21C | 84.2% | 83.5% | 73.8% | 91.4% | 93.5% | 113% | 89.2% | 83.8% | 65.3% | 97.9% | 99.2% | 19% | 95.4% | 93.2% | 20.7% | 85.8% | 61.9% | 67.3% | 90% | 82%
12 | CCOC(=O)C1=C(C)N=C2Sc3ccccc3N2C1c1ccccc1 (stereo not given) | 85.2% | 89.2% | 86.8% | 101% | 91.2% | 75.4% | 73.9% | 82.9% | 87.7% | 96% | 98.2% | 72.8% | 102% | 83.2% | 109% | 101% | 98.3% | 90.3% | 92.6% | 89.5%
13 | CCOC(=O)c1c(NC(=O)c2cccc(C(F)(F)F)c2)sc2c(CN3CCN(C)CC3)c(O)ccc12 | 53.4% | 83.8% | 8.01% (active) | 38.8% | -64.4% (active) | 30.7% | -14.4% (active) | 32% | -83.6% (active) | -55.1% (active) | -85.6% (active) | 1.42% (active) | -86.6% (active) | -75.5% (active) | 35.1% | 26.2% | -81% (active) | -94.7% (active) | 28.1% | -54.6% (active)
14 | CC(C)=CCc1c2c(c(O)c3c1O[C@]14C(=C[C@@H]5C[C@H]1C(C)(C)O[C@@]4(C/C=C(/C)C(=O)O)C5=O)C3=O)CC(O)C(C)(C)O2 (stereo not given in full) | -60.3% (active) | 18.4% | 11.6% | -19.3% (active) | -33.2% (active) | -8.8% (active) | -53.9% (active) | -9.15% (active) | -39.6% (active) | -67% (active) | -78.2% (active) | 5.83% (active) | -38.5% (active) | 0.342% (active) | -77.4% (active) | -40.7% (active) | -48.5% (active) | -37.2% (active) | -32.5% (active) | -24.8% (active)
15 | CCOC(=O)C1=C(C)Nc2nc3ccccc3n2C1c1cccc(Br)c1 (stereo not given) | 86.7% | 102% | 97.6% | 74.3% | 89.2% | 99.3% | 37.1% | 80.7% | 93.5% | 81.6% | 93.3% | 29.9% | 51.9% | 79% | 99.7% | 94.7% | 60.7% | 85.8% | 87.1% | 63.4%
